# PubChem BioAssay (EPA / NIEHS)
# Calls of active or inactive are those of the source. Rule for the calls: active = hit-call score of the fitted dose curve at least 0.9, where 1 is the maximum; inactive = score below 0.9.
# Read-out: Hypoxia-inducible factor 1-alpha (Homo sapiens) (UniProt Q16665)
# Experiment: LTEA_HepaRG_HIF1A: Life Technologies and Expression Analysis (LTEA) Assay for Hypoxia-inducible factor 1 (HIF1A) Trancription factor using HepaRG (AID 2283503);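 note: HIF1A transcript by TaqMan qRT-PCR normalized to ACTB GAPDH and POLR2A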
# Settings: mRNA level, 48 h; actives raise or lower the signal
# Method: LTEA_HepaRG is a cell based, multiplexed-readout assay that uses HepaRG, a human liver cell line, with measurements taken at 48 hours after chemical dosing on a 96-well plate.LTEA_HepaRG_HIF1A is one of 102 assay component(s) measured in the LTEA HepaRG cell culture assay. It is a marker of Cell proliferation, survival, death.Data from the assay component LTEA_HepaRG_HIF1A was analyzed into 1 endpoint. This assay endpoint, LTEA_HepaRG_HIF1A, was analyzed with bidirectional fitting relative to DMSO as the negative control and baseline of activity. Using a type of inducible reporter, measures of mRNA induction for gain or loss-of-signal activity can be used to understand regulation of transcription factor activity. To generalize the intended target to other relatable targets, this assay endpoint is annotated to the dna binding intended target family, where the subfamily is basic helix-loop-helix protein.
# A total of 1060 chemcials from the ToxCast library were tested in eight-point concentration-response experiments. Cell culture and cytotoxicity assays were conducted at Thermo Fisher Scientific's Custom Services facility (Madison, WI). A single lot of human HepaRG cells (Thermo Fisher Scientific, Frederick, MD) was used for the cell culture experiments. 96-well format collagen type I coated plates of human HepaRG cells were prepared using established methods. Briefly, cryopreserved HepaRG cells were thawed, plated at a density of approximately 100,000 cells/well in HepaRG Thaw, Plate, and General Purpose media (HPRG770, Thermo Fisher Scientific), and incubated for 48 hours. 0.5% DMSO was selected as vehicle control to balance the requisite need of DMSO in HepaRG cultures to maintain differentiation (for example, baseline metabolism, proportions of hepatocytes vs. cholangiocytes), while enabling further hepatic receptor pathway activation (for example, PXR and CAR) in response to chemical exposure. 48 hours after plating, the culture medium was replaced with HepaRG Serum-Free Incudtion Media. Cells were exposed to each test chemical in duplicate and maintained in CO2 incubators for another 48 hours. Chemical plates were thawed to room temperature and 200x concentrations of treatment groups were prepared. 8-point conentration-reponse curves were made with the highest exposure at 100 uM, followed by half-log dilutions, all in 0.5% DMSO. Each test plate contained variouse controls, induction positive controls (1mM phenobarbital), cytotoxicity positive controls ([…] aflatoxin B1), vehicle controls (0.5% DMSO), and total lysis controls (0.5% DMSO). Cell morphology images were taken using an Essen IncuCyte FLR automated microscope, with six 96-well plates imaged in about 24 minutes. Images were captured and exported and JPEG files. Spent culture media was transfered to black-well plates for the LDH assay, and remaining media was sorted at -80 C for later use. Cells were treated with RLT buffer and frozen until shipped for gene expression analysis. Total RNA was isolated from the cell suspension in 75 uL of Buffer RLT (Qiagen, Germantown, MD 20874) by Quintiles/Expression Analysis (Durham, NC) using a custom isolation procedure. Total RNA from each plate well was transferred to a preamplification plate. Fluidigm's 96.96 Dynamic ArrayTM (Fluidigm, Amsterdam, the Netherlands) technology was used for gene expression analyses by quantitative reverse transcription polymerase chain reaction (qRT-PCR, performed by Quintiles/Expression Analysis, Durham, NC)89. Standard TaqManTM Assays (Applied Biosystems/ThermoFisher Scientific, Foster City, CA) were used to assess the expression of 93 genes selected based on their selectivity and sensitivity to important hepatic receptors known to be modulated by environmental chemicals; importance in human hepatocyte functionality; and hepatotoxicity. […]
# Chain of Hypoxia-inducible factor 1-alpha (Homo sapiens) (Q16665 whole entry, looked up): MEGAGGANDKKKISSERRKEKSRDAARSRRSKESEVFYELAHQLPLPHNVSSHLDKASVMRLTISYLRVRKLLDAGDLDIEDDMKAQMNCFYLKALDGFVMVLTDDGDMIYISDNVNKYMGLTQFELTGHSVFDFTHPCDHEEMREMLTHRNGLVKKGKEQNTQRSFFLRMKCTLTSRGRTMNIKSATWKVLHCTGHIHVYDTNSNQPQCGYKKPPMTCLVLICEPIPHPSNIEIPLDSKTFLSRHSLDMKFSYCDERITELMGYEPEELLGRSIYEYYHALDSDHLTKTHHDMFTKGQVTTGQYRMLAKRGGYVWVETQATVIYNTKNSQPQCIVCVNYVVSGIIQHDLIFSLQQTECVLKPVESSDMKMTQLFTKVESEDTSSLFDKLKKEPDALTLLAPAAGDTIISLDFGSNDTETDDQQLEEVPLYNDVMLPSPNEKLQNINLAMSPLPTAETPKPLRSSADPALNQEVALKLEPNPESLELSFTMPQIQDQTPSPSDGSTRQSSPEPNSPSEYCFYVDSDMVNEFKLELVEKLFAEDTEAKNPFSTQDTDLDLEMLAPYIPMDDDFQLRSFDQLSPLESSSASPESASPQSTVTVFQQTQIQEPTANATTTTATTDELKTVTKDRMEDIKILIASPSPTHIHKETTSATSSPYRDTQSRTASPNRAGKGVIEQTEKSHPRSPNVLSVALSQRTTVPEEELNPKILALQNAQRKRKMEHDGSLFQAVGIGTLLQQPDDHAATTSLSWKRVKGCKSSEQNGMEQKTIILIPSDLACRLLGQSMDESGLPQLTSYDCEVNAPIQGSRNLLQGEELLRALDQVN
SMILES,outcome,AC50
CCOP(=S)(OCC)Oc1nc(Cl)c(Cl)cc1Cl,inactive,–
CC12CC1(C)C(=O)N(c1cc(Cl)cc(Cl)c1)C2=O (centres undefined),inactive,–
CN(C)N=O,inactive,–
Cc1ccccc1N,inactive,–
O=[N+]([O-])c1ccc(O)c([N+](=O)[O-])c1,–,44.8 µM (active)
CCC(=O)C(CC(C)N(C)C)(c1ccccc1)c1ccccc1 (centres undefined),inactive,–
ClCC(Cl)CCl,inactive,–
O=C(Nc1ccc2[nH]ccc2c1)c1cc2cc(F)ccc2n1Cc1cccc(F)c1,–,84.5 µM (active)
Cn1sc(Cl)cc1=O,inactive,–
CC(C)(C)CC(C)(C)c1ccc(O)cc1,inactive,–
C[C@@H]1C[C@@H]([C@H](O)CC2CC(=O)NC(=O)C2)C(=O)[C@@H](C)C1,–,9.18 µM (active)
O=c1[nH]c(=O)[nH]c(=O)[nH]1,inactive,–
CCCCCCCCc1ccc(O)cc1,inactive,–
CC(C)(OO)c1ccccc1,inactive,–
ClC1(Cl)C2(Cl)C3(Cl)C4(Cl)C(Cl)(Cl)C5(Cl)C3(Cl)C1(Cl)C5(Cl)C24Cl (centres undefined),inactive,–
CCC(C)(C)c1ccc(O)c(C(C)(C)CC)c1,inactive,–
NC(=O)O,inactive,–
O=C1C2(Cl)C3(Cl)C4(Cl)C(Cl)(Cl)C5(Cl)C3(Cl)C1(Cl)C5(Cl)C24Cl (centres undefined),–,92.5 µM (active)
CCN1CCC2(CC1)COc1cc3c(cc12)N(C(=O)c1ccc(-c2ccc(-c4nnc(C)o4)cc2C)cc1)CC3,–,27.7 µM (active)
COc1cc(-c2ccc(N)c(OC)c2)ccc1N,inactive,–
CC(=O)[O][Hg][c]1ccccc1,inactive,–
C=CC(=O)OCCCCCC(C)C,inactive,–
O=C(O)C(F)(F)C(F)(F)C(F)(F)C(F)(F)C(F)(F)C(F)(F)F,inactive,–
CC(C)(c1ccccc1)c1ccc(O)c(C(C)(C)c2ccccc2)c1,–,90.2 µM (active)
O=C(O)C(F)(F)C(F)(F)C(F)(F)C(F)(F)C(F)(F)C(F)(F)C(F)(F)C(F)(F)C(F)(F)C(F)(F)F,inactive,–
CCOP(=S)(OCC)SCSP(=S)(OCC)OCC,inactive,–
C[C@]12CCC(=O)C[C@@H]1CC[C@@H]1[C@@H]2CC[C@]2(C)[C@@H](O)CC[C@@H]12,inactive,–
C=C(C)C(=O)[O][Sn]([CH2]CCC)([CH2]CCC)[CH2]CCC,–,5.19 µM (active)
O=C(O)C(Cl)(Cl)Cl,inactive,–
